# Tau fluor cs: counter-screen for tau fibril formation inhibitors. tau K18 P301L Alexa594 fluorescence, heparin fibrillization. Potency, µM (titrated, usually from 57.7 µM). 280,000 compounds, 0.93% hits. AID 1463; also: nearly all actives have a fitted effect of over 55% in size
#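 Human tau K18 P301L (15 uM unlabeled, 0.24 uM Alexa 594-labeled) in 100 mM sodium acetate pH 7 with 20 uM heparin, 6 hr at 37 C. ThT 30 uM added, 1 hr ambient; Alexa 594 FP and total fluorescence read at 555/632 nm.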
# Tau ThT inhib: blocks human tau fibril formation measured by thioflavin T; P10636; 270,000 compounds, 2.1% hits; AID 1460; recombinant tau K18 P301L (four-repeat tau fragment), heparin-induced fibrillization, ThT fluorescence; Potency, µM (titrated, usually from 57.4 µM), hits mostly inhibitors; also: nearly all actives have a fitted effect of over 55% in size
#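 Heparin-induced fibrillization of the P301L-mutant K18 repeat-domain fragment of human tau was followed by ThT binding in quantitative high-throughput format.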
# USP1-UAF1 inh: USP1/UAF1 (human) deubiquitinase inhibition | O94782 | recombinant USP1/UAF1, Ub-Rhodamine cleavage fluorescence | Potency, µM (highest dose often 57.1 µM), hits mostly inhibitors | 390,000 compounds, 0.23% hits | AID 743255; also: nearly all actives have a fitted effect of over 60% in size
#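 In this screen, compounds sit with the deubiquitinase complex (1nM) for 15 min at room temperature before Ub-Rho is added at 150nM final. Fluorescence rise is then followed for 6 reads every 60 seconds.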
# FBPA coupling cs: inhibits coupling enzyme system, counter-screen for aldolase hits | activity change, negative = inhibition, % at 58.2 µM, hits read low | 290,000 compounds, 0.67% hits | coupling enzyme system counterscreen, AmpLite Red fluorescence; in the data active = activity change below about -30%
#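 Counterscreen of the coupled detection system alone, without aldolase: glyceraldehyde-3-phosphate coupling enzymes plus AmpLite Red readout. Compounds at 57.5 uM final, 10 min RT preincubation, 20 min RT reaction, fluorescence 525/598 nm.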
# Tau fibril FP: inhibitors of human tau fibril formation; P10636; K18 P301L tau heparin fibrillization, Alexa594 FP, 6 h; Potency, µM (top dose mostly 57.7 µM), actives largely listed as inhibitors; 280,000 compounds, 0.39% hits; AID 1468; also: nearly all actives have a fitted effect of over 55% in size
#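 Human tau K18 […] P301L fragment, 15 uM unlabeled plus 0.24 uM Alexa 594-labeled tau (final), with compound and 20 uM heparin in 100 mM sodium acetate pH 7; 6 hr at 37 C, then Alexa 594 FP read.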
# Hits are given with their value; 0 = inactive; ? = inconclusive; - = no result given; [ ] = dose if it differs, or a comment. Compounds with a hit are over-represented: about 2.3% of the library has one in this group of screens. Unless noted, calls follow the shape of the dose curve; as a rule, active = well fitted curve in the direction sought with a large enough effect; inconclusive = small, poorly fitted or top-dose-only effect, or another doubt; inactive = no such curve, though single readings can be large; an effect the other way counts as inactive or inconclusive.
SMILES,Tau fluor cs,Tau ThT inhib,USP1-UAF1 inh,FBPA coupling cs,Tau fibril FP
C/C(=N\Nc1ccc(S(N)(=O)=O)cc1[N+](=O)[O-])c1ccc2c(c1)OCO2,?,3.5µM,0,0,0
COc1ccc(NC(=O)CSc2ncccc2C(=O)O)cc1OC,0,0,?,-,0
O=C(CCn1c(=O)c2cccn2c2cccnc21)NCc1ccccc1F,0,0,0,-,0
COc1cc(O)c(C(=O)/C=C/c2ccc(OC)c(O)c2)c(OC)c1,?,3.16µM,-,0,0
COc1ccc(NC(=O)c2c(NCc3cccc(OC)c3)sc3c2CCCC3)cc1,?,?,0,-,0
NC(=S)N=Nc1c(O)cc(O)c2[nH]c(=O)ccc12,-,-,17.8µM,-,-
C=CCn1c(C)cc(-c2csc(N)n2)c1C,?,16µM,0,0,?
Oc1ccc(/C=N/N(Cc2ccccc2)c2ccccc2)c(O)c1O,28µM[quencher],28µM,0,0,?
O=c1c2sc3ccccc3c2n(Cc2ccccc2)c(=O)n1CCc1ccccc1,0,0,0,-,0
COc1cc2cc(CNc3ccccc3)c(=O)n(CC(=O)Nc3ccccc3)c2cc1OC,?,?,?,-,0
CCOc1cc2c(C#N)c(N3CCOCC3)nc(N)c2c(N)n1,0,0,0,-47.9,0
Cc1ccc(Cn2cnc3c(oc4ccccc43)c2=O)cc1,0,0,0,-,0
Cc1ccc(C(=O)NNc2c3ccccc3nc3ccccc23)cc1,11µM[quencher],3.2µM,?,0,?
CC(C)(C)c1nnc(NC(=O)c2ccc(Cl)nc2)s1,0,0,0,-36,0
CCCCC1CN2C(CCC(C)C2c2ccc(Br)cc2)C(=O)O1 (stereo not drawn),0[11.6 µM],0[11.5 µM],-,0,0[11.6 µM]
NC(=O)c1ccc(N2CCN(c3ccccc3F)CC2)c([N+](=O)[O-])c1,0,16µM,0,0,?
CCOC(=O)CSC1=Nc2ccccc2C2=NC(CCC(=O)NCc3ccccc3)C(=O)N12 (stereo not drawn),0,0,0,-,0
Cc1cc2c(nc1C)CCCN2C[C@@H](O)CN1CCN(C)CC1,0[11.6 µM],0[11.5 µM],-,0,0[11.6 µM]
COc1ccccc1NC(=O)C1CCN(S(=O)(=O)c2ccc3c(c2)oc(=O)n3C)CC1,0,0,0,-,0
Cc1c(Cl)cccc1-n1ncc(C(=O)NCc2cccs2)c1C1CCN(C(=O)OC(C)(C)C)CC1,0,0,0,-,0
CCOC(=O)c1ccc(NC(=O)c2c(NCc3cccc(OC)c3OC)sc3c2CCC3)cc1,?,?,0,-,0
COc1ccccc1N(O)C1CC(=O)N(c2ccc(F)cc2)C1=O (stereo not drawn),15.8µM[quencher],14.1µM,0,0,?
COC(=O)c1c(C(=O)OC)c2cccc3cc(-c4ccccc4)c4ccc1c4n32,?,3.55µM,0,0,0
O=c1c(C/C=C/c2ccccc2)c(O)ccn1CCc1c[nH]c2ccccc12,18µM[quencher],0,0,0,0
O=C(O)CO,-,-,-,0,-
SMILES,Tau fluor cs,Tau ThT inhib,USP1-UAF1 inh,FBPA coupling cs,Tau fibril FP
O=c1c(O)cc(C2Oc3cc(O)cc(O)c3CC2O)cc2c(C3Oc4cc(O)cc(O)c4CC3O)cc(O)c(O)c12 (stereo not drawn),8.91µM[quencher],0.501µM,-,-74.7,1µM
c1cc2cn[nH]c2cc1NC1CCCCCC1,?,28.2µM,0,-66.9,?
CC(=O)c1cccc(NC(=O)Nc2cnn(Cc3ccc(Cl)cc3Cl)c2)c1,8.9µM[quencher],0,0,0,?
COc1ccccc1NS(=O)(=O)c1cc(NC(=O)c2ccccc2C)ccc1N1CCOCC1,-,-,0,-,-
Cc1c2oc3c(C)ccc(C(=O)NC4C(=O)NC(C(C)C)C(=O)N5CCCC5C(=O)N(C)CC(=O)N(C)C(C(C)C)C(=O)OC4C)c3nc-2c(C(=O)NC2C(=O)NC(C(C)C)C(=O)N3CCCC3C(=O)N(C)CC(=O)N(C)C(C(C)C)C(=O)OC2C)c(N)c1=O (stereo not drawn),0,?,-,-,0
Oc1c(Cl)cc(Cl)c2c1NCCC2,?,14.1µM,0,-48.3,?
CNc1cc(N2CCN(S(=O)(=O)N(C)C)CC2)ccc1[N+](=O)[O-],0,16µM,0,0,0
CN(CCO)c1nc(N)c2c(N)nc3c(c2c1C#N)CC(=O)N3Cc1cccs1,0,?,0,0,0
COc1cccc(N2CC(NC(=O)c3cccc(OC)c3OC)CC2=O)c1 (stereo not drawn),0,0,?,-,0
CC(=O)Nc1c(Br)cc2c(c1Br)C(=O)c1ccccc1-2,-,-,0,-,-
CCc1ccc(NC(=O)Cn2nnc(-c3ccccc3N)n2)cc1,?,0,0,-,0
Cc1ccc(Cn2c(SCc3ccc(C(=O)N4CCCCCC4)cc3)nc3ccncc32)cc1,0,0,0,-,0
CCOc1cc(-c2cc(-c3ccc(N)cc3)nc(N)c2C#N)ccc1O,14.1µM[quencher],?,0,0,?
N#CC(C#N)=c1ccc2c(c1)NC1(CCCCC1)N=2,?,14µM,0,0,25µM
O=C(C[n+]1ccc(C(=O)N/N=C/c2ccc(Br)cc2)cc1)c1ccccc1,?,13µM,0,0,0
N#Cc1c(Nc2ccccc2C(F)(F)F)s[nH]c1=O,0,16µM,0,0,28µM
